Assay results reported in the supplement of paper PMC10849652.
The full data set covers some 8,800 targets. This sample favours those with a hit. About 0.5% of all pairs of compound and target were hits.

Tests used:
Assay in all cases: log2 fold change, soluble protein after heating vs DMSO (PISA); higher = thermal stabilisation; K562 lysate, 10 uM; active = over 0.2 and 3.5 SD of the protein, either way, in both replicates (recomputed)
[1] = compound: CCCS(=O)(=O)Nc1ccc(F)c(C(=O)c2c[nH]c3ncc(-c4ccc(Cl)cc4)cc23)c1F [vemurafenib]
Method in brief: (§1)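 Pellets of K562 cells were dounce-homogenised in PBS pH 7.4 with 1 mM MgCl2, and the crude extract was held at 1 mg/mL protein for a 30 min treatment with 10 μM compound. Aliquots were heated for 3 min over 48°C-58°C and pooled before NP-40 was added to 0.5% at 4°C. The supernatant from 21,000xg for 90 min was quantified by TMTpro 16plex LC-MS/MS with channel sums equalised. Values are reported from duplicates as log-two fold change in thermal stability relative to solvent controls.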

[2] = compound: CCCS(=O)(=O)Nc1ccc(F)c(C(=O)c2c[nH]c3ncc(Cl)cc23)c1F
Method in brief: as §1

[3] = compound: CCN(CCCOc1ccc2c(Nc3cc(CC(=O)Nc4cccc(F)c4)[nH]n3)ncnc2c1)CCOP(=O)(O)O [barasertib]
Method in brief: as §1

[4] = compound: CC[C@@H]1C(=O)N(C)c2cnc(Nc3ccc(C(=O)NC4CCN(C)CC4)cc3OC)nc2N1C1CCCC1
Method in brief: as §1

[5] = compound: CC[C@@H]1C(=O)N(C)c2cnc(Nc3ccc(C(=O)N[C@H]4CC[C@H](N5CCN(CC6CC6)CC5)CC4)cc3OC)nc2N1C(C)C [volasertib]
Method in brief: as §1

[6] = compound: CCn1c(C(=O)N(C2CC2)C2CC2)cc2c3c(ncn3C)c(Nc3cc(C)n(C)n3)nc21
Method in brief: as §1

[7] = compound: CCn1cc(-c2ccnc3[nH]c(-c4cccc(CN(C)C)c4)cc23)c(-c2ccc(NC(=O)N(C)C)cc2)n1
Method in brief: as §1

[8] = compound: CN1CCC(CNc2ccc3ncc(-c4cccc(OC(F)(F)F)c4)n3n2)CC1
Method in brief: as §1

[9] = compound: CN1CCN(CCOc2cc(OC3CCOCC3)c3c(Nc4c(Cl)ccc5c4OCO5)ncnc3c2)CC1 [saracatinib]
Method in brief: as §1

[10] = compound: CN1CCN(c2nc(C3=C(c4c[nH]c5ccccc45)C(=O)NC3=O)c3ccccc3n2)CC1 [sotrastaurin]
Method in brief: as §1

[11] = compound: CN1CC[C@H](c2c(O)cc(O)c3c(=O)cc(-c4ccccc4Cl)oc23)[C@H](O)C1 [alvocidib]
Method in brief: as §1

[12] = compound: CN1CCc2c(c3ccccc3n2Cc2ccc(C(=O)NO)cc2)C1 [Tubastatin A]
Method in brief: as §1

[13] = compound: CNC(=O)C1=CC=CC=C1NC2=NC(=NC=C2Cl)NC3=C(C=C(C=C3)N4CCOCC4)OC
Method in brief: as §1

[14] = compound: CNC(=O)c1ccc(Nc2ncc(C(F)(F)F)c(NCc3nccnc3N(C)S(C)(=O)=O)n2)cc1 [defactinib]
Method in brief: as §1

[15] = compound: CNc1nc(-c2ccc3c(N)n[nH]c3c2)cc(N2C[C@@H](C(=O)NC3CCCCC3)CC[C@H]2C)n1
Method in brief: as §1

[16] = compound: COC(=O)N[C@@H](C)CNc1nccc(-c2cn(C(C)C)nc2-c2cc(Cl)cc(NS(C)(=O)=O)c2F)n1 [encorafenib]
Method in brief: as §1

[17] = compound: COC(=O)[C@H](CCSC)NC(=O)C1=C(C=C(C=C1)NC[C@H](CS)N)C2=CC=CC=C2
Method in brief: as §1

[18] = compound: COc1cc(Nc2ncc3c(n2)-c2ccc(Cl)cc2C(c2c(F)cccc2OC)=NC3)ccc1C(=O)O [alisertib]
Method in brief: as §1

[19] = compound: COc1cc2nc(-c3cc(F)ccc3O)nc(N[C@@H]3CNC[C@H]3C(C)(C)O)c2cc1OC
Method in brief: as §1

[20] = compound: COc1cc2ncnc(Nc3ccc(F)c(Cl)c3)c2cc1OCCCN1CCOCC1 [gefitinib]
Method in brief: as §1

Measured: log2 fold change

CES2 isoform 4 (UniProt O00748)
inactive: [1] 0.03 | [2] -0.024 | [3] -0.052 | [4] -0.012 | [5] 0.004 | [6] -0.046 | [7] 0.002 | [8] 0.034 | [9] -0.001 | [10] -0.017 | [11] 0.021 | [12] -0.065 | [13] 0.09 | [14] -0.111 | [15] 0.219 | [16] 0.075 | [17] 0.01 | [18] -0.084 | [19] -0.002 | [20] -0.061

CCDC51 (UniProt Q96ER9)
active: [7] 0.262 | [8] -0.422
inactive: [1] 0.001 | [2] -0.008 | [3] 0.027 | [4] -0.005 | [5] 0.002 | [6] -0.009 | [9] -0.034 | [10] -0.072 | [11] 0.127 | [12] -0.037 | [13] -0.001 | [14] 0.008 | [15] 0.038 | [16] -0.008 | [17] -0.001 | [18] 0.016 | [19] -0.066 | [20] 0.022

CBFA2T3 (UniProt O75081)
Chain of UniProt O75081 (O75081 whole entry, looked up): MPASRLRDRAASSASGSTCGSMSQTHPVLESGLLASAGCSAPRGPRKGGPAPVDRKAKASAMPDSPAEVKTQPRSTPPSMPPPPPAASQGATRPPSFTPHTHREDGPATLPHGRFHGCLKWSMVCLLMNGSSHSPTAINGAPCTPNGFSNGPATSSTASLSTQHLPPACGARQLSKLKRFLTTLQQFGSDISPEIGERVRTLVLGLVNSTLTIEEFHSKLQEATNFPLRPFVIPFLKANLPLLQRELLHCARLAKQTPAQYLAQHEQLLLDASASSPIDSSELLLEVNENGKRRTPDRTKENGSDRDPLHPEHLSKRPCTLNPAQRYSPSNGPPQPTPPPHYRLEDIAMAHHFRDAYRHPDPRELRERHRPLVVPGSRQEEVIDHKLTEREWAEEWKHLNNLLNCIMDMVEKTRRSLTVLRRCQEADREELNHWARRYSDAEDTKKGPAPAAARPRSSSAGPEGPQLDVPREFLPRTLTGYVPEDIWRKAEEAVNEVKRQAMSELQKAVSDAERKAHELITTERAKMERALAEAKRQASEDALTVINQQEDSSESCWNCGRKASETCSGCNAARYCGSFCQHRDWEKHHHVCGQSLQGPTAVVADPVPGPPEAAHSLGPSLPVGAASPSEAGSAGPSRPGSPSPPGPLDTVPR
inactive: [1] -0.043 | [2] 0.018 | [3] -0.055 | [4] 0.003 | [5] -0.02 | [6] -0.007 | [7] -0.023 | [8] -0.018 | [9] 0.021 | [10] 0.015 | [11] -0.039 | [12] -0.131 | [13] 0.028 | [14] 0.004 | [15] 0.051 | [16] 0.056 | [17] 0.037 | [18] 0.031 | [19] -0.042 | [20] 0.018

CHD5 (UniProt Q8TDI0)
Chain of UniProt Q8TDI0 (Q8TDI0 whole entry, looked up): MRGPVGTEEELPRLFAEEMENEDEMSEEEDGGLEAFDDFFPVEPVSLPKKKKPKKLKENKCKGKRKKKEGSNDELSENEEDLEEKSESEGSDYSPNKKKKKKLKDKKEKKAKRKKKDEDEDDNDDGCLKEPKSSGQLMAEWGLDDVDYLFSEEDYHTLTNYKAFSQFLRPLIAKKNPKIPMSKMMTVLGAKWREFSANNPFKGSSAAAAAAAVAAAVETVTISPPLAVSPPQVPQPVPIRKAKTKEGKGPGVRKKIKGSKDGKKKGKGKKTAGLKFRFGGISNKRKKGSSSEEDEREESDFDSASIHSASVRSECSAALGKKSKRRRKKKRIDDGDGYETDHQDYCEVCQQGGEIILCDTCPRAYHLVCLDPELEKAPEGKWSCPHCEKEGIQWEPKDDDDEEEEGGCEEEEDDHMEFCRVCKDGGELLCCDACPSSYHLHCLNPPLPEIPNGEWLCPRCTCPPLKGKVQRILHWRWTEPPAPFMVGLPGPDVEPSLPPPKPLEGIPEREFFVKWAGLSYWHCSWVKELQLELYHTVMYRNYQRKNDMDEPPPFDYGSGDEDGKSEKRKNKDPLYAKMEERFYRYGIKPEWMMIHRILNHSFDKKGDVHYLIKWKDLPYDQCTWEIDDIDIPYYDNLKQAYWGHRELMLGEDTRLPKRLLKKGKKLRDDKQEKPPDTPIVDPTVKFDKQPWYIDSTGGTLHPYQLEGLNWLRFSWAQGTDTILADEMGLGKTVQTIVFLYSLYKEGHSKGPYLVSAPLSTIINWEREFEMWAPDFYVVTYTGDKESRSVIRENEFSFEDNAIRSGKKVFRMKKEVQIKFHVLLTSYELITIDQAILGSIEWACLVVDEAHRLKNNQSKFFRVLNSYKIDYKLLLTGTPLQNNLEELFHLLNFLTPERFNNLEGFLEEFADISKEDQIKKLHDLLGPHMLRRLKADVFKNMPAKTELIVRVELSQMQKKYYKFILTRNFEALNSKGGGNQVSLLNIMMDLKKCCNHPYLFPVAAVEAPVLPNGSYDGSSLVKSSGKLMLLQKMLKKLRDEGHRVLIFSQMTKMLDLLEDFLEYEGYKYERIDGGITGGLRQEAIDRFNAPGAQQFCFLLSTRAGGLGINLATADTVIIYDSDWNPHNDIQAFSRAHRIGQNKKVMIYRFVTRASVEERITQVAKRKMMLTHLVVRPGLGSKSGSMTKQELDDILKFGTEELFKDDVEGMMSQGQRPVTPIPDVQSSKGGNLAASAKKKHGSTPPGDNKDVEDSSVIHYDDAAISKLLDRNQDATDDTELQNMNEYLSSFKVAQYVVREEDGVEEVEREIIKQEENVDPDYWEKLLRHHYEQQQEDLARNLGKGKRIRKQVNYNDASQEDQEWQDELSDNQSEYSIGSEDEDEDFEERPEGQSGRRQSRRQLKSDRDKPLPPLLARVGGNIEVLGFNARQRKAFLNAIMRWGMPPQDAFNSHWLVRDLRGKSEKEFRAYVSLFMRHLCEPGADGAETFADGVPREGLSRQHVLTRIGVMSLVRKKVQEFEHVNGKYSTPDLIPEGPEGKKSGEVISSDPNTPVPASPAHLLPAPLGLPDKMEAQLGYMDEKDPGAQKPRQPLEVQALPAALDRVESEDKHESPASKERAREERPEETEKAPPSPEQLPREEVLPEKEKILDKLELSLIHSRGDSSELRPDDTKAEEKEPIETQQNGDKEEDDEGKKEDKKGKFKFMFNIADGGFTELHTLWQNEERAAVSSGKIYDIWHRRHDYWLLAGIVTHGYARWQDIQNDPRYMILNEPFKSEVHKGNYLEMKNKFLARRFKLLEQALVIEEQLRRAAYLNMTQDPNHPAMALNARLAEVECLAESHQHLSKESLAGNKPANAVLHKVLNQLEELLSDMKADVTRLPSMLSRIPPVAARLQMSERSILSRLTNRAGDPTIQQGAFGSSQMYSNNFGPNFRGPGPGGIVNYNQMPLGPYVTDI
inactive: [1] -0.034 | [2] 0.022 | [3] 0.034 | [4] 0.165 | [5] -0.028 | [6] -0.026 | [7] 0.051 | [8] -0.019 | [9] 0.026 | [10] 0.026 | [11] -0.005 | [12] -0.022 | [13] 0 | [14] -0.042 | [15] 0.037 | [16] 0.024 | [17] 0.033 | [18] -0.016 | [19] -0.009 | [20] -0.001

CFDP1 (UniProt Q9UEE9)
active: [7] -0.311
inactive: [1] -0.02 | [2] -0.008 | [3] -0.066 | [4] 0.025 | [5] 0.039 | [6] -0.015 | [8] 0.105 | [9] -0.007 | [10] 0.024 | [11] -0.104 | [12] 0.057 | [13] 0.042 | [14] -0.01 | [15] -0.051 | [16] 0.005 | [17] -0.021 | [18] -0.013 | [19] 0.015 | [20] -0.005

BPHL (UniProt Q86WA6)
inactive: [1] -0.13 | [2] 0.013 | [3] 0.058 | [4] 0.015 | [5] 0 | [6] 0.069 | [7] 0.063 | [8] 0 | [9] -0.058 | [10] 0.084 | [11] 0.004 | [12] -0.006 | [13] -0.048 | [14] 0.036 | [15] -0.137 | [16] -0.002 | [17] 0.004 | [18] 0.085 | [19] -0.028 | [20] 0.009

C18orf25 (UniProt Q96B23)
Chain of UniProt Q96B23 (Q96B23 whole entry, looked up): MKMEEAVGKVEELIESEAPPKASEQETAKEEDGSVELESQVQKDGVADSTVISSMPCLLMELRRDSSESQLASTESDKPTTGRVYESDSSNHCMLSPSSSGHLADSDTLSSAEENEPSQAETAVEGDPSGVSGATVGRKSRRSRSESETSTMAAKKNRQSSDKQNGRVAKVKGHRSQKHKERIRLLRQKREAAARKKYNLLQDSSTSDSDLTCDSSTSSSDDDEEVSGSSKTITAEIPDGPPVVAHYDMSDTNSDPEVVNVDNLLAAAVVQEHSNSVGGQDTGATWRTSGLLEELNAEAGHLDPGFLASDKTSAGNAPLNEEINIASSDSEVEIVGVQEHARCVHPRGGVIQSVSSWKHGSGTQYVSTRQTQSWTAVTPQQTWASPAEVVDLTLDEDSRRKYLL
inactive: [1] -0.014 | [2] 0.014 | [3] 0.004 | [4] 0.1 | [5] -0.013 | [6] -0.059 | [7] -0.035 | [8] 0.015 | [9] -0.032 | [10] 0.009 | [11] -0.014 | [12] 0.123 | [13] 0.034 | [14] 0.084 | [15] 0.041 | [16] -0.005 | [17] -0.067 | [18] 0.019 | [19] -0.027 | [20] 0.029

AURKAIP1 (UniProt Q9NWT8)
inactive: [1] 0.043 | [2] -0.124 | [3] 0.055 | [4] 0.071 | [5] 0.043 | [6] -0.129 | [7] -0.027 | [8] 0.129 | [9] 0.023 | [10] -0.055 | [11] 0.026 | [12] 0.219 | [13] -0.02 | [14] 0.083 | [15] 0.072 | [16] 0.077 | [17] -0.057 | [18] 0.067 | [19] 0.098 | [20] -0.032

CCNY (UniProt Q8ND76)
Chain of UniProt Q8ND76 (Q8ND76 whole entry, looked up): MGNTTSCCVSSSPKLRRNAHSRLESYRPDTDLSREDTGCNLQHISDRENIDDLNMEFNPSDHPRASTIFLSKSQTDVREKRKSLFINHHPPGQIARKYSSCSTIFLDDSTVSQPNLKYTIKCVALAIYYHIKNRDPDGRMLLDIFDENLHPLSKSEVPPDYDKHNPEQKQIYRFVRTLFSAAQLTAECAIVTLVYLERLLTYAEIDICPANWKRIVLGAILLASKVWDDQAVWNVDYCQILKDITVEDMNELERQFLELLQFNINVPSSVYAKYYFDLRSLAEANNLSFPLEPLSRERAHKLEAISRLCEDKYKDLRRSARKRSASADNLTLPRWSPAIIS
inactive: [1] -0.011 | [2] 0 | [3] -0.016 | [4] -0.148 | [5] 0.036 | [6] -0.103 | [7] 0.032 | [8] 0.037 | [9] 0.063 | [10] 0.025 | [11] 0.001 | [12] -0.139 | [13] -0.015 | [14] 0.011 | [15] 0.04 | [16] 0.023 | [17] -0.085 | [18] 0.037 | [19] 0.008 | [20] -0.091

CHCHD2 (UniProt Q9Y6H1)
inactive: [1] 0.076 | [2] -0.025 | [3] 0.011 | [4] 0.102 | [5] 0.086 | [6] 0.108 | [7] 0.16 | [8] -0.094 | [9] -0.011 | [10] 0.054 | [11] -0.061 | [12] 0.031 | [13] -0.003 | [14] -0.079 | [15] -0.024 | [16] -0.044 | [17] -0.126 | [18] -0.051 | [19] -0.033 | [20] 0.28

CDK5RAP3 isoform 4 (UniProt Q96JB5)
Chain of UniProt Q96JB5 (Q96JB5 whole entry, looked up): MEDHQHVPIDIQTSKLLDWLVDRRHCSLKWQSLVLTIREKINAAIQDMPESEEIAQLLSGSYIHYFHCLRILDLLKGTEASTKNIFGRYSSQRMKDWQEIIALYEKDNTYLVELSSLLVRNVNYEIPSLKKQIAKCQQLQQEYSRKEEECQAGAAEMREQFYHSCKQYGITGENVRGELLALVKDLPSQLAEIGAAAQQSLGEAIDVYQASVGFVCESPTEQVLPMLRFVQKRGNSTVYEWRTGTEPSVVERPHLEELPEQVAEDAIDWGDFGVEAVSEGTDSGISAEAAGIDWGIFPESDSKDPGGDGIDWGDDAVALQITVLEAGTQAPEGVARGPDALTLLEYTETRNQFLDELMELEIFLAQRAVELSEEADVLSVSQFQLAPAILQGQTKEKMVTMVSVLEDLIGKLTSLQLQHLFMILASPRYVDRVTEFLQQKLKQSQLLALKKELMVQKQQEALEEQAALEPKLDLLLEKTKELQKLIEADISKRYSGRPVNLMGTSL
inactive: [1] 0.023 | [2] 0.013 | [3] 0.022 | [4] -0.008 | [5] -0.051 | [6] 0.029 | [8] 0.216 | [9] -0.002 | [10] -0.021 | [11] -0.118 | [12] 0.038 | [13] -0.007 | [14] -0.021 | [15] 0.021 | [16] 0.007 | [17] 0.094 | [18] 0.006 | [19] 0.026 | [20] -0.024
active: [7] -0.313

ATAD1 (UniProt Q8NBU5)
Chain of UniProt Q8NBU5 (Q8NBU5 whole entry, looked up): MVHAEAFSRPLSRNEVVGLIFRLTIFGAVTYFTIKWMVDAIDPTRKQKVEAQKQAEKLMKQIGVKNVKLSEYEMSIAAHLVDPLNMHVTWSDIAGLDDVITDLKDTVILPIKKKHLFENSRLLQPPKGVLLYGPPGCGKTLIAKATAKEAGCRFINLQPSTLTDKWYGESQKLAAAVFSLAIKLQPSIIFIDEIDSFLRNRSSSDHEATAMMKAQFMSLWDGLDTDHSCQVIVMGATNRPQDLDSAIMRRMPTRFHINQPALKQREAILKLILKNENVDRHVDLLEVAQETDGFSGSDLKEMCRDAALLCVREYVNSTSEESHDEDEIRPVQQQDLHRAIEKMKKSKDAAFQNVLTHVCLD
inactive: [1] 0.052 | [2] -0.072 | [3] -0.008 | [4] 0.024 | [5] -0.018 | [6] -0.041 | [7] -0.04 | [8] -0.03 | [9] -0.031 | [10] 0.06 | [11] -0.047 | [12] -0.016 | [13] 0.045 | [14] -0.054 | [15] 0.006 | [16] -0.049 | [17] -0.042 | [18] -0.119 | [19] 0.039 | [20] 0.22

CCNB2 (UniProt O95067)
Chain of UniProt O95067 (O95067 whole entry, looked up): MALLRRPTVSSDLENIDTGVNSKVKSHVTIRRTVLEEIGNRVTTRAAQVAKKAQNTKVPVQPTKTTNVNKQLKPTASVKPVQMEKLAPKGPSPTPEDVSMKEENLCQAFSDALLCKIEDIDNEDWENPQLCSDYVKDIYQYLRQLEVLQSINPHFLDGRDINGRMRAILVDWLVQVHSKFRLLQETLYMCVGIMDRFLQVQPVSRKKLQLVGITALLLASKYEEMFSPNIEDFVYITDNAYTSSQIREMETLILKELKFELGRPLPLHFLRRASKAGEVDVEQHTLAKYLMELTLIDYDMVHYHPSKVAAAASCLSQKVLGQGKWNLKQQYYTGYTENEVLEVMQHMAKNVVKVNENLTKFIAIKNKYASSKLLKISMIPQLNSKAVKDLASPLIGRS
inactive: [1] 0.04 | [2] -0.008 | [3] 0.06 | [4] 0.037 | [5] -0.072 | [6] -0.059 | [7] -0.085 | [8] 0.011 | [9] 0.038 | [10] 0.078 | [11] 0.046 | [12] 0.027 | [13] 0.028 | [14] -0.044 | [15] 0 | [16] 0.039 | [17] 0.032 | [18] -0.076 | [19] 0.031 | [20] 0.084

AURKA (UniProt O14965)
Chain of UniProt O14965 (O14965 whole entry, looked up): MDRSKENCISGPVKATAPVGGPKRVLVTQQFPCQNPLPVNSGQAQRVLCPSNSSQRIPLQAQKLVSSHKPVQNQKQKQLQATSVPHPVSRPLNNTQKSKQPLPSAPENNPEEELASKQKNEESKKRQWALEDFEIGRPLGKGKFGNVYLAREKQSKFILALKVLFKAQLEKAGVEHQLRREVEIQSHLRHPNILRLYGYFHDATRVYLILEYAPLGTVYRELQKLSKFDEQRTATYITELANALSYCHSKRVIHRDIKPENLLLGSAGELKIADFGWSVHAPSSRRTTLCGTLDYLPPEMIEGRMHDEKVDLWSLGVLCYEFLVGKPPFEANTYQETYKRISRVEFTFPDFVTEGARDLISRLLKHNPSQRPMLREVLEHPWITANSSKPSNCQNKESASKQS
inactive: [1] 0.088 | [2] 0.068 | [4] -0.062 | [5] -0.015 | [6] -0.009 | [8] 0.096 | [9] 0.008 | [10] 0.028 | [11] -0.006 | [12] 0.03 | [13] 0.586 | [14] 0.425 | [15] 0.094 | [16] -0.068 | [17] 0.002 | [18] 0.436 | [19] -0.023 | [20] -0.101
active: [3] 0.763 | [7] 0.719

CHD3 isoform 3 (UniProt Q12873)
inactive: [1] -0.033 | [2] 0.009 | [3] 0.035 | [4] -0.02 | [5] -0.018 | [6] -0.039 | [7] -0.066 | [8] -0.027 | [9] 0.001 | [10] 0.004 | [11] 0.003 | [12] -0.074 | [13] 0.015 | [14] 0.006 | [15] 0.02 | [16] 0.029 | [17] 0.085 | [18] 0.047 | [19] 0.01 | [20] -0.014
